Measurements taken from PubChem BioAssay AID463082 (The Scripps Research Institute Molecular Screening Center, 2010).
Hit rate of the full screen: of about 330,000 compounds, about 4,900 (1.5%) were called active. What follows is part of a selection rich in actives, with near analogues and random picks from the rest. Values without a mark were called inactive.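 Rule for the calls: active = inhibition above the mean inhibition across the screen plus 3 SD (cut at about 25% in these data); inactive = the rest.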

The compounds below were run against Platelet-activating factor acetylhydrolase (Homo sapiens) (UniProt Q13093) (assay: inhibition of plasma PAF acetylhydrolase – biochemical, fluorescence polarization, human, primary screen (AID 463082;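 note: inhibitors block binding of the rhodamine activity-based probe so polarization drops; 0% = enzyme with DMSO and 100% = wells lacking pPAFAH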)). Settings: recombinant pPAFAH, FP-rhodamine probe fluorescence polarization; at 3.39 µM; hits give high values.
Chain of Platelet-activating factor acetylhydrolase (Homo sapiens) (Q13093 whole entry, looked up): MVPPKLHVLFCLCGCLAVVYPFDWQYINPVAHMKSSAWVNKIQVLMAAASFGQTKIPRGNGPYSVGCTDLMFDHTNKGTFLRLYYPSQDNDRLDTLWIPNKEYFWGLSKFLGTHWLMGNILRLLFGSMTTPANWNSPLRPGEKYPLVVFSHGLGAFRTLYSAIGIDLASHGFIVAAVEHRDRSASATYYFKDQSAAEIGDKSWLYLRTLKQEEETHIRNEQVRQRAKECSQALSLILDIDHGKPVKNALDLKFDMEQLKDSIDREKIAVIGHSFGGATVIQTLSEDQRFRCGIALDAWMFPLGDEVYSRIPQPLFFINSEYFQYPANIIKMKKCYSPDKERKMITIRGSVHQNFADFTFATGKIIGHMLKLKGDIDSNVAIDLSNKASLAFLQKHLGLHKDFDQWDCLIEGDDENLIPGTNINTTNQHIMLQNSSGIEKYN

SMILES	inhibition
CC(CC(=O)N1CCN(c2ccccc2)CC1)c1ccccc1 (stereo not given)	0.04%
COc1cccc(CNC(C)C(=O)Nc2ccc(S(=O)(=O)N3CCCC3)cc2)c1 (stereo not given)	-5.3%
COC(=O)c1ccc(COc2ccc(/C=C/C(=O)c3ccc(OC)c(CSCC(=O)O)c3)cc2OC)cc1	28.7% (active)
Cc1cc2nc3c(=O)n(Cc4ccccc4)c(=O)[nH]c3nc2cc1N	59.1% (active)
Cc1nc2ccccc2c(=O)n1-c1ccc(F)c(NC(=O)c2cccs2)c1	-0.28%
COc1cnc(-c2ccccn2)nc1Oc1ccc(C(C)(C)C)cc1	3.59%
S=C(NCC1CCCO1)N1CCN(c2ccc(Cl)c(Cl)c2)CC1 (stereo not given)	14.9%
COc1cc(CCC(=O)Nc2ccncc2Cl)cc(OC)c1OC	3.7%
O=C(COC(=O)c1c(Cl)cccc1Cl)Nc1cccc(S(=O)(=O)NC2=NCCCCC2)c1	0.66%
O=C(CNC(=O)c1n[nH]c2ccccc12)Nc1cc(Cl)ccc1Cl	-4.9%
CCCCN1C(=O)/C(=C2/Sc3ccc(Cl)cc3N2CC)SC1=S	3.72%
O=C(COc1ccc(S(=O)(=O)NCc2ccccc2)cc1)N1CCOCC1	4.78%
O=c1oc2ccc(C#CC3(O)CCCCC3)cc2cc1-n1cc(-c2ccsc2)nn1	-0.61%
Cc1ccccc1-n1c(SCC(=O)Nc2cccc3ccccc23)nc(O)cc1=O	45.7% (active)
COC(=O)CCCC1=CC2=CC(=O)C(C)(OC(=O)c3cccs3)C(=O)C2=CN1CC(C)C (stereo not given)	5.09%
CCCc1cc(=O)[nH]c(SCC(=O)c2c(N)n(CC(C)C)c(=O)n(C)c2=O)n1	0.06%
CCOC(=O)c1ccc(NC(=O)C2CC(=O)N(c3ccc4c(c3)OCCO4)C2)cc1 (stereo not given)	29.3% (active)
CC(C)Nc1ccc(-n2nc3ccccc3[n+]2[O-])cc1	-0.33%
N#Cc1c(NC(=O)C2CCCO2)sc2c1CCCCC2 (stereo not given)	-1.14%
O=C(Cc1cccs1)N1CCCC(c2nc(-c3ccc(S(=O)(=O)N4CCCC4)cc3)no2)C1 (stereo not given)	3.46%
CCN(CCCNC(=O)CCn1c(=O)[nH]c2ccsc2c1=O)c1ccccc1	4.5%
Nc1nonc1-n1nnc(C(=O)N/N=C/c2ccc(Cl)cc2)c1-c1ccc2c(c1)OCO2	3.64%
C/C=C/C(=O)OCc1csc(CC(=O)Nc2ccccc2C)n1	-0.07%

SMILES	inhibition
O=C(CSc1ncnc2sccc12)NC1CCS(=O)(=O)C1 (stereo not given)	4.85%
O=C(CCN1CCN(c2ccccc2)CC1)NNC(=S)Nc1ccccc1	3.64%
Cc1ccn2c(=O)nc(SCC(=O)NCc3ccc4c(c3)OCO4)nc2c1	10.4%
Cc1ccc(C(=O)N/C(=C\c2ccco2)C(=O)NC2CCS(=O)(=O)C2)cc1 (stereo not given)	-1.45%
Cc1cc(F)ccc1S(=O)(=O)Nc1ncnc2scc(-c3ccc(F)cc3)c12	30.3% (active)
COc1ccc(COC(=O)NC(C(=O)O)c2ccccc2)cc1 (stereo not given)	-0.13%
COc1ccccc1NC1=NC(c2ccc(Cl)cc2)N=C(N)N1 (stereo not given)	1.26%
COc1ccccc1NC(=O)CCN1CCN(c2ccc(Cl)cc2)CC1	6.99%
COC(=O)c1c(NC(C)=O)sc(C(=O)Nc2ccccc2OC)c1C	-5.75%
COc1ccc(NC(=O)C(NC(C)=O)C(=O)NCc2ccccc2Cl)cc1 (stereo not given)	-2.3%
O=C(N/N=C/c1c[nH]c2ccccc12)c1cc2ccccc2o1	15.3%
COCCNC(=O)Nc1ccc2nc(-c3ccco3)c(-c3ccco3)nc2c1	75.6% (active)
Cc1noc(C)c1NC(=O)Nc1ccc2c(c1)C(=O)N([C@H](C)CO)C[C@H](C)[C@@H](CN(C)C(=O)Nc1ccc(C(F)(F)F)cc1)O2	-10.3%
CC(Cc1cccs1)N(Cc1ccc(Cl)cc1)C(=O)c1ccncc1 (stereo not given)	6.35%
COc1ccc(OCC(=O)OCCN(C)C)cc1	0.82%
CC(=O)c1ccc(-c2nnc(CCC(=O)N(C)Cc3cnc4ccccn34)o2)s1	3.22%
N#CC1=C(N)Oc2c(sc3ccccc23)C1c1ccco1 (stereo not given)	26.5% (active)
CC(=O)Nc1ccc(S(=O)(=O)Nc2ccc(N3CCOCC3)c(F)c2)cc1	5.29%
Fc1ccccc1/C=C1\CCCC2=C1Nc1ncnn1C2c1ccccc1F (stereo not given)	14%
COc1ccccc1C(=O)Nc1cccc(C(=O)N2CCOCC2)c1	-0.6%
COC(=O)c1sc(N2CCN(Cc3ccccc3)CC2)nc1N	5.95%
CCCCC1=CC2=CC(=O)C(C)(OC(=O)CC)C(=O)C2=CN1CCCOC(C)C (stereo not given)	-0.51%
COc1ccc(NC(=O)COC(=O)c2ccc(NS(=O)(=O)/C=C/c3ccccc3)cc2)cc1	33.1% (active)

SMILES	inhibition
CC(Oc1cc2oc(=O)c3c(c2cc1Cl)CCCC3)C(=O)NCc1ccncc1 (stereo not given)	7.32%
COc1cccc(C(=O)N2CCCC(CCC(=O)NCc3ccc(F)c(F)c3)C2)c1 (stereo not given)	1.9%
CCOC(=O)c1cc(C#N)c(N2CCCCC2)nc1-c1ccccc1	4.27%
CC1CCCCC1NC(=O)COC(=O)Cc1ccc(Br)cc1 (stereo not given)	23.6%
Cn1c(=O)c2c(ncn2CC(=O)N/N=C/c2cn[nH]c2-c2ccc(F)cc2)n(C)c1=O	1.61%
COc1ccc(CN2C(CC(=O)Nc3cccnc3)c3ccc(C(F)(F)F)cc3S2(=O)=O)cc1 (stereo not given)	6.11%
CCCCCCCC(=O)OC(CN1CCCCCC1)CN1CCCC1=O (stereo not given)	-5.64%
O=C(COc1ccc(/C=N/NS(=O)(=O)c2ccccc2)cc1)NCCc1ccccc1	4.79%
CC(C)CNC(=O)C(=O)Nc1ccc(N(C)C)cc1	-8.71%
O=S(=O)(Nc1ncnc2sccc12)c1cccc(F)c1	12.2%
COc1ccc(C2=NN(c3nc4ccccc4s3)C(=O)C2)cc1	10.8%
O=C(COC(=O)Cc1ccc(F)cc1)Nc1cc(S(=O)(=O)N2CCOCC2)ccc1N1CCCC1	31% (active)
O=C(NN=Cc1ccc(N2CCOCC2)cc1)c1cc2ccccc2cc1O	23.5%
CCCCOc1ccc(N(CC(=O)NC(C)C)C(=O)CCC(=O)Nc2ccccn2)cc1	28.3% (active)
COc1cccc(CNC(=O)CCC2CCCN(C(=O)c3ccoc3C)C2)c1 (stereo not given)	5.56%
CCCN1CC=C2C(C#N)=C(N)C(C#N)(C#N)C(c3cc(OC)ccc3OC)C2C1 (stereo not given)	0.59%
FC(F)(F)c1cccc(Cc2noc(CN3CCC(N4CCCCC4)CC3)n2)c1	-0.07%
CCSCc1nc(N)nc(NCCc2ccccc2)n1	5.83%
O=S(=O)(c1ccc(NC(=S)NN=C(C2CC2)C2CC2)cc1)N1CCOCC1	15%
CC(=O)N1CCN(C(=O)C2(NC(=O)Nc3ccc(C)cc3)CCCCC2)CC1	-3.87%
CC1(c2ccc3ccccc3c2)NC(=O)N(CC(N)=O)C1=O (stereo not given)	1.23%
O=C(CSC1=Nc2ccccc2C2=NC(CC(=O)NCc3ccco3)C(=O)N12)NCc1ccco1 (stereo not given)	5.99%
O=C(Nc1cccc(F)c1)c1cc(-c2ccco2)nc2ccccc12	16%

SMILES	inhibition
CSC1=NC2(C)CCCCC2C12C=CC(=O)C=C2 (stereo not given)	5.48%
Cc1ccc(-n2c(C)cc(/C=N/Nc3ccc([N+](=O)[O-])cn3)c2C)c(C)c1	8.84%
C=C(C)CNC(=S)N/N=C/c1ccccc1OCC(=O)O	0.9%
Cc1nc(NC(=O)c2cccc(Cl)c2)sc1-c1csc(Nc2cccc(Cl)c2)n1	11.3%
O=C(CN1CCN(c2cccc(Cl)c2)CC1)Nc1ccc(S(=O)(=O)N2CCOCC2)cc1	5.13%
S=c1nccc(-c2cc(Cl)sc2Cl)[nH]1	4.56%
COc1ccc(/C=C2\SC(=S)N(CCCC(=O)NC3CCCC3)C2=O)cc1OC	-4.96%
Cc1ccc(C2C3=C(Nc4[nH]n(-c5ccccc5)c(=O)c42)c2ccccc2C3=O)cc1 (stereo not given)	34.5% (active)
Cc1coc2c(O)cc3c(c12)OC1(N2CCCCC2)C(=O)NCCCC31 (stereo not given)	27.6% (active)
CC1=C/C(=N\OS(=O)(=O)c2ccccc2)C=CC1=O	0.71%
CN(C)C(=O)CCc1ccc2c3c([nH]c2c1)[C@]1(C)[C@@H](C(=O)N2CCCCC2)C[C@H](CC(=O)NCCC2=CCCCC2)C(=O)N1CC3	9.04%
COc1ccccc1CNC(=O)COn1nnc2ccc(S(=O)(=O)N3CCOCC3)cc21	2.22%
CCOc1ccccc1NS(=O)(=O)c1c[nH]c(C(=O)OC)c1	-0.19%
CCN(C(=O)c1cc([N+](=O)[O-])ccc1NCc1cccnc1)c1ccccc1	-0.13%
COc1ccc(CNc2cc(C)cc(C)c2)cc1OC	0.82%
COc1ccc(CNC(=O)Cc2ccc(-c3ccccc3)cc2)cc1OC	31.1% (active)
COc1cccc(/C=N/Nc2ccc(Cl)nn2)c1	-0.67%
CCCCCCCCCCCCCCCC(=O)OC/C=C(C)/C=C/C=C(C)/C=C/C1=C(C)CCCC1(C)C	25.7% (active)
Cc1ccc(C(=O)CN2C(=O)NC3(CCc4ccccc43)C2=O)c(C)c1 (stereo not given)	-8.87%
O=S(=O)(N/N=C\c1cccn1-c1ccccc1)c1ccc2ccccc2c1	25% (active)
O=C(NCc1ccccn1)c1ccc2nc(-c3ccco3)c(-c3ccco3)nc2c1	65.8% (active)
